Earlier results on 28 compounds are cited in PubChem BioAssay AID977608.

Out of some 4,300 compounds screened, about 4,300 (100%) were called active. The limit is not given here; nearly all actives have IC50 up to about 1400 µM. The set was probably picked from earlier hits. Some of the results follow. Positions of bridges follow the written chain, without caps; N, C: chain ends. Bridge positions count the residues as written; N and C are the ends. Non-standard residues stand in square brackets, D forms with d. Square brackets hold non-standard residues; d marks the D form. Residues, ends and D or L forms follow the SMILES beside them. Peptide text beside a SMILES is read from it. *: point of attachment. Phe(3,5-F2) = N[C@@H](Cc1cc(F)cc(F)c1)C(=O)O; Orn(CH(NH2)2) = NC(N)NCCC[C@H](N)C(=O)O; Pip(4S-Me) = C[C@H]1CCN[C@H](C(=O)O)C1; β3hR = N=C(N)NCCC[C@H](N)CC(=O)O; β3hE = N[C@@H](CCC(=O)O)CC(=O)O; β3hQ = NC(=O)CC[C@H](N)CC(=O)O; X1 = CC[C@H](C)C/C=C/C(=O)*; β3hD = NC(CC(=O)O)CC(=O)O; β3hA = C[C@H](N)CC(=O)O

The nature of the series: literature IC50 values for PDB complexes, PDB-derived complexes (AID 977608). As to conditions: PDB protein-ligand complexes.

Take H-MHRVSAALEEANKVFL-OH: the IC50 (protein: Maltose ABC transporter periplasmic protein, Nuclear receptor subfamily 0 group B member 2 chimeric construct MBP-SHP, PDB entry 4nuf) was 5 µM (active).
With `O=C(Nc1ccccc1N1CCNCC1)c1csc(-n2ncc3ccccc32)n1`, the IC50 (protein: Serine/threonine-protein kinase Chk1, PDB entry 4hyi) is 0.003 µM (active).
As for `CN1C(=O)N[C@H](Cc2c[nH]c3c(Cl)cccc23)C1=O`, the IC50 (protein: Receptor-interacting serine/threonine-protein kinase 1 (C34A, C127A, C233A, C240A mutation), PDB entry 4ith) is 0.317 µM (active).
In the case of `CO[C@H]1CCO[C@@]2(C)Oc3c(C)c(=O)c4c(O)c(c5oc6cccc(OCCCCN7CCN(CCn8ccnc8)CC7)c6nc5c4c3C2=O)NC(=O)[C@H](C)CCC[C@H](C)[C@H](O)[C@@H](C)[C@@H](O)[C@@H](C)[C@H](OC(C)=O)[C@@H]1C`, the IC50 (protein: DNA-directed RNA polymerase subunit alpha, PDB entry 4kn7) is 0.024 µM (active).
In the case of `CCN(CC)CCOc1cccc2oc3c4c(O)c5c(=O)c(C)c6c(c5c3nc12)C(=O)[C@@](C)(OCC[C@H](OC)[C@@H](C)[C@@H](OC(C)=O)[C@H](C)[C@H](O)[C@H](C)[C@@H](O)[C@@H](C)CCC[C@@H](C)C(=O)N4)O6`, the IC50 (protein: DNA-directed RNA polymerase subunit alpha, PDB entry 4kn4) was 0.057 µM (active).
On to `CC[C@H](C)[C@H](NC(=O)C[C@H](CCC(=O)O)NC(=O)[C@H](CCC(=O)O)NC(=O)[C@H](C)N)C(=O)NCC(=O)N[C@@H](C)C(=O)N[C@@H](CCC(N)=O)CC(=O)N[C@@H](CC(C)C)C(=O)N[C@@H](CCCN=C(N)N)C(=O)N[C@@H](CCCN=C(N)N)CC(=O)N[C@@H](CCSC)C(=O)N[C@@H](C)C(=O)N[C@@H](CC(=O)O)C(=O)N[C@@H](CC(=O)O)CC(=O)N[C@@H](CC(C)C)C(=O)N[C@@H](CC(N)=O)C(=O)N[C@@H](C)CC(=O)N[C@@H](CCC(N)=O)C(=O)N[C@@H](Cc1ccc(O)cc1)C(=O)O` (H-AE[β3hE]IGA[β3hQ]LR[β3hR]MAD[β3hD]LN[β3hA]QY-OH), for which, for the setting “protein: fusion protein of mouse and human Mcl-1, PDB entry 4bpi”, the IC50 is 0.67 µM (active).
For the compound `CC[C@H](C)[C@H](NC(=O)[C@H](C)N)C(=O)N[C@H](C)C(=O)N[C@@H](C)C(=O)N[C@@H](CCC(N)=O)CC(=O)N[C@@H](CC(C)C)C(=O)N[C@@H](CCCN=C(N)N)C(=O)N[C@@H](CCCN=C(N)N)CC(=O)N[C@@H](CCSC)C(=O)N[C@@H](C)C(=O)N[C@@H](CC(=O)O)C(=O)N[C@@H](CC(=O)O)CC(=O)N[C@@H](CC(C)C)C(=O)N[C@@H](CC(N)=O)C(=O)N[C@@H](C)CC(=O)N[C@@H](CCC(N)=O)C(=O)N[C@@H](Cc1ccc(O)cc1)C(=O)N[C@@H](CCC(=O)O)C(N)=O`, the concentration for half-maximal inhibition (IC50) (protein: fusion protein of mouse and human Mcl-1, PDB entry 4bpj) is 1 µM (active).
Turning to `Nc1ncc2c(n1)-c1c([nH]c3ccc(Br)cc13)CCC2`, where the note is “protein: Mitogen-activated protein kinase kinase kinase 14, PDB entry 4idt”, the IC50 is 0.1 µM (active).
As to `N#CNC(=NCCCCCCOc1ccc(Cl)cc1)Nc1ccncc1`, the IC50 (protein: Human Nicotinamide Phosphoribosyltransferase, PDB entry 4o12) is 0.002 µM (active).
As to `CCOc1ccc(C(=O)Nc2ccc(F)c([C@@]3(C)NC(N)OCC3(F)F)c2)nc1` (some centres undefined), the IC50 reads like this: (protein: BETA-SECRETASE 2, PDB entry 3zlq) 0.904 µM (active); (protein: Beta-secretase 1, PDB entry 4j0t) 0.184 µM (active).
Take `CCOP(=O)(COc1ccc(CCc2cnc3c(c2)C(=O)N(C)c2cccnc2N3CC)cc1)OCC`: the IC50 (protein: Reverse transcriptase, PDB entry 4i7f) is 0.1 µM (active).
For the compound `O=C(COc1ccccc1[P+](O)(O)O)Nc1ccccc1C(F)(F)F`, the IC50 (protein: 14-3-3 protein sigma, PDB entry 3t0l) was 30 µM (active).
As to `O=C(COc1ccccc1[P+](O)(O)O)Nc1cccc(Cl)c1Cl`, the IC50 (protein: 14-3-3 protein sigma, PDB entry 4dhu) is 5 µM (active).
`O=C(COc1ccccc1[P+](O)(O)O)Nc1ccccc1Cl`: the half-inhibitory concentration (IC50) (protein: 14-3-3 protein sigma, PDB entry 4dhr) was 27 µM (active).
Consider `O=C(COc1ccccc1[P+](O)(O)O)Nc1cc(C(F)(F)F)ccc1Cl`, for which the IC50 (protein: 14-3-3 protein sigma, PDB entry 4dhp) was 36 µM (active).
Take `N#Cc1c(F)cc(O)cc1SCCS(O)(O)O`: the IC50 (protein: M-phase inducer phosphatase 2 CDC25B, PDB entry 4wh9) was 1000 µM (active).
`COc1cc2cc(c1)NC(=O)/C(C)=C/CC[C@H](OC(N)=O)[C@@H](OC(N)=O)/C(C)=C/[C@H](C)[C@@H](OC)[C@@H](OC)COC2`: the IC50 (protein: Heat shock protein HSP 90-alpha, PDB entry 4jql) was 1 µM (active).
For the compound `CSCC[C@H](NC(=O)[C@@H]1CSSC[C@H](NC(=O)[C@H](CC(N)=O)NC(=O)[C@@H](N)CCCNC(N)N)C(=O)N[C@@H](Cc2ccccc2)C(=O)N[C@@H](CCC(=O)O)C(=O)N[C@@H](CO)C(=O)N[C@@H](C(C)C)C(=O)N[C@@H](C)C(=O)N[C@@H](C)C(=O)N[C@@H](CC(C)C)C(=O)N[C@@H](CCCNC(N)N)C(=O)N[C@@H](CCCNC(N)N)C(=O)N1)C(=O)N[C@@H](Cc1ccc(O)cc1)C(=O)NCC(=O)O` (H-[Orn(CH(NH2)2)]NCFESVAAL[Orn(CH(NH2)2)][Orn(CH(NH2)2)]CMYG-OH; disulfide 3-13), the IC50 (protein: Insulin-like growth factor IB(IGF-I), PDB entry 1pmx) was 7.2 µM (active).
As for `CC[C@H](C)[C@@H]1NC(=O)[C@H](CC(=O)O)NC(=O)[C@@H](NC(=O)[C@H](CCC(=O)O)NC(=O)[C@H](CC(N)=O)NC(=O)CNC(=O)CN)CSSC[C@@H](C(=O)N[C@@H](Cc2ccccc2)C(=O)N[C@@H](CCC(=O)O)C(=O)N[C@@H](CCCNC(N)N)C(=O)N[C@@H](CC(C)C)C(=O)O)NC(=O)[C@H](CCC(=O)O)NC(=O)[C@H](Cc2c[nH]c3ccccc23)NC(=O)[C@H](CCC(=O)O)NC(=O)[C@H](Cc2c[nH]c3ccccc23)NC(=O)[C@H](CCSC)NC(=O)[C@H](CCCNC(N)N)NC(=O)[C@H](C)NC1=O` (H-GGNECDIA[Orn(CH(NH2)2)]MWEWECFE[Orn(CH(NH2)2)]L-OH; disulfide 5-15), under “protein: Vascular endothelial growth factor(VEGF), PDB entry 1kat”, the IC50 is 1 µM (active).
On to `CC[C@@H]1C(=O)N(C)c2cnc(-n3ccnc3-c3ccccc3)nc2N1C1CC=CC1`, for which the IC50 (protein: Serine/threonine-protein kinase PLK2 (C83S, V87T, A119S, A216S, C259A, C291S, L335T mutation), PDB entry 4i6f) is 0.005 µM (active).
`CC[C@@H]1C(=O)N(C)c2cnc(-n3ccnc3-c3cscn3)nc2N1C1CCCC1`: for the setting “protein: Serine/threonine-protein kinase PLK2 (C83S, V87T, A119S, A216S, C259A, C291S, L335T mutation), PDB entry 4i6h”, the IC50 was 0.005 µM (active).
With `CC[C@H](C)C/C=C/C(=O)N[C@@H](Cc1cc(F)cc(F)c1)C(=O)N[C@@H]1C(=O)N2CCC[C@H]2C(=O)N2CC[C@H](C)C[C@H]2C(=O)N[C@@H](C)C(=O)N2CCC[C@H]2C(=O)O[C@@H]1C` (X1-[Phe(3,5-F2)]TP[Pip(4S-Me)]AP; ester 2-C), the concentration for half-maximal inhibition (IC50) (protein: ATP-dependent Clp protease proteolytic subunit 1 ClpP1, PDB entry 4u0g) was 5.1 µM (active).
In the case of `Oc1ccc(-n2ccnc2)cc1`, the IC50 (protein: Polymerase PA, PDB entry 4m5r) was 1000 µM (active).
On to `c1cc2nc(N[C@H]3CCCNC3)c3cc[nH]c3n2n1`, for which the IC50 (protein: MAP kinase-activated protein kinase 2, PDB entry 3wi6) was 4.7 µM (active).
For `O=C(O)c1ccc2occc2c1`, the half-inhibitory concentration (IC50) (protein: Dengue virus 3 non-structural protein 5, PDB entry 4ctj) was 3120 µM (active).
Turning to `N[C@@H](CCNC(=O)N1CCn2c(ccc2C(F)(F)F)C1)Cc1cc(F)c(F)cc1F`, the IC50 (protein: Dipeptidyl peptidase 4, DPP4, PDB entry 4j3j) was 0.031 µM (active).
`COc1ccc(Cl)cc1NCC(=O)NC1CCC(n2c(=O)[nH]c3ccccc32)CC1` (centres undefined): the IC50 (protein: Tankyrase-1, PDB entry 4k4e) is 0.024 µM (active).
`COc1nc2c(cc1-c1c(C)noc1C)ncc1[nH]c(=O)n(-c3ccccc3OC(F)(F)F)c12`: the IC50 (protein: BROMODOMAIN-CONTAINING PROTEIN 4, PDB entry 4bw4) is 0.63 µM (active).
